PubChem BioAssay (NCI)
Compounds without any hit were thinned out: in the full panel of roughly 79,000, 15% have a hit. Unmarked numbers belong to inactive results. Calls of active or inactive are those of the source. Rule as the data show it: active = growth inhibition above about 70%; inactive = the rest.

Experiments:
[1] = NCI Yeast Anticancer Drug Screen. Data for the rad50 strain (AID 155);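 also: 0% = growth of vehicle-only cultures of the same strain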; details: S. cerevisiae rad50 strain growth inhibition, active compounds read high
Summary of the method: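 Vehicle-treated cultures provide the reference for the growth inhibition reported for compound-exposed, repair-deficient yeast.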

[2] = NCI Yeast Anticancer Drug Screen. Data for the mec2-1 strain (AID 157); details: S. cerevisiae mec2-1 strain, active compounds read high
Summary of the method: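 Test agents were screened against the mec2-1 yeast strain, with defined DNA repair or cell cycle alteration. Growth was scored as inhibition against vehicle-only controls.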

[3] = NCI Yeast Anticancer Drug Screen. Data for the sgs1 mgt1 strain (AID 161);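 also: 0% = growth of cultures given vehicle only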; details: S. cerevisiae sgs1 mgt1 strain, active compounds read high
Summary of the method: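 Genetically altered yeast, compound exposure, growth inhibition relative to vehicle.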

[4] = NCI Yeast Anticancer Drug Screen. Data for the cln2 rad14 strain (AID 165);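 also: 0% = growth equal to vehicle treated cultures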; details: S. cerevisiae cln2 rad14 strain, active compounds read high
Summary of the method: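 Growth of compound-exposed yeast (cln2 rad14 genotype) measured and expressed as inhibition relative to vehicle.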

[5] = NCI Yeast Anticancer Drug Screen. Data for the bub3 strain (AID 167); details: S. cerevisiae bub3 mutant strain, active compounds read high
Summary of the method: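 Mutant yeast screening strain plus compound; vehicle-treated cultures serve as the 0% inhibition reference.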

[6] = NCI Yeast Anticancer Drug Screen. Data for the mlh1 rad18 strain (AID 175); details: S. cerevisiae mlh1 rad18 strain growth inhibition, active compounds read high
Summary of the method: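 In this whole-cell yeast screen, a strain with altered DNA damage repair is challenged with compound, and its growth is measured against matched vehicle-treated controls.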

[7] = at 5.0 µM (retest, dose inferred, filed as 0.5)
[8] = at 50.0 µM (retest, dose inferred, filed as 5.0)

Structure (SMILES)	growth inhibition [1, 7]	growth inhibition [1, 8]	growth inhibition ([1]; at 50.0 µM)	growth inhibition [2, 7]	growth inhibition [2, 8]	growth inhibition ([2]; at 50.0 µM)	growth inhibition [3, 7]	growth inhibition [3, 8]	growth inhibition ([3]; at 50.0 µM)	growth inhibition [4, 7]	growth inhibition [4, 8]	growth inhibition ([4]; at 50.0 µM)	growth inhibition [5, 7]	growth inhibition [5, 8]	growth inhibition ([5]; at 50.0 µM)	growth inhibition [6, 7]	growth inhibition [6, 8]	growth inhibition ([6]; at 50.0 µM)
C=CCCCCCCCCC(=O)OCC=C	0%	4%	-2.1%	6%	3%	-18.1%	4%	9%	16.4%	0%	0%	26.6%	-3%	-4%	10.9%	-2%	-1%	9.2%
Cc1ccc(/C=N/NC(N)=S)cc1C	-6%	18%	45.1%	-4%	3%	10.8%	-5%	9%	61.7%	-12%	-13%	-11.1%	-4%	-2%	34.8%	-6%	7%	65.6%
CC(C)Nc1nc(NC(C)C)c2cnn(-c3ccccc3)c2n1	0%	55%	96.7% (active)	1%	69%	83.9% (active)	2%	95% (active)	98.5% (active)	-10%	24%	88.3% (active)	1%	68%	81.7% (active)	3%	74% (active)	95.5% (active)
O=C(O)Cc1cccc2c(=O)c3cccc([N+](=O)[O-])c3[nH]c12	32%	87% (active)	74.6% (active)	24%	83% (active)	58%	24%	60%	53.1%	28%	79% (active)	65%	22%	85% (active)	45.5%	28%	86% (active)	69.8%
O=S1(=O)CCc2ccccc2C(Br)C1Br (centres undefined)	13%	98% (active)	100% (active)	7%	99% (active)	99.6% (active)	15%	12%	99.5% (active)	17%	99% (active)	98.3% (active)	-6%	99% (active)	98.2% (active)	10%	99% (active)	99.3% (active)
CC1(C)CCC(C)(C)c2cc(C(=O)Nc3ccc(C(=O)O)cc3)ccc21	21%	99% (active)	-12.2%	22%	96% (active)	-18.1%	20%	99% (active)	0.8%	36%	97% (active)	-8.75%	13%	98% (active)	4%	34%	97% (active)	5.75%
CC(=O)Nc1ccc2c(c1)C(=Nc1ccc(F)cc1)c1ccccc1-2	7%	83% (active)	54.1%	0%	84% (active)	4.35%	2%	62%	14.3%	-1%	74% (active)	40.4%	-4%	47%	45.4%	0%	94% (active)	50.7%
S=C(NC/C(Br)=C/Br)Nc1cccc2ccccc12	-30%	99% (active)	86% (active)	-18%	99% (active)	89.8% (active)	-21%	99% (active)	85.6% (active)	-5%	99% (active)	88.8% (active)	-25%	99% (active)	90.7% (active)	-13%	99% (active)	81.3% (active)
COc1ccc(SSc2ccc(OC)n[n+]2[O-])[n+]([O-])n1	98% (active)	99% (active)	99.3% (active)	98% (active)	100% (active)	99.7% (active)	93% (active)	99% (active)	98.8% (active)	57%	97% (active)	98.3% (active)	59%	99% (active)	99.5% (active)	72% (active)	99% (active)	99.5% (active)
C=C1C[C@H]2C=Nc3cc(OCCCOc4cc5c(cc4OC)C(=O)N4CC(=C)C[C@H]4C=N5)c(OC)cc3C(=O)N2C1	92% (active)	95% (active)	98.3% (active)	94% (active)	97% (active)	98.7% (active)	88% (active)	94% (active)	97.7% (active)	92% (active)	97% (active)	98.3% (active)	86% (active)	95% (active)	98.6% (active)	92% (active)	95% (active)	98.7% (active)
CO/N=C/c1ccc([N+](=O)[O-])s1	-147%	95% (active)	65.7%	-44%	80% (active)	16.6%	-51%	71% (active)	33.8%	-63%	48%	7.5%	-61%	76% (active)	29.7%	-108%	94% (active)	75.5% (active)
CCCCCCCCCCCCCCCCOS(=O)(=O)O	24%	99% (active)	98% (active)	13%	100% (active)	98.5% (active)	49%	100% (active)	98.8% (active)	5%	99% (active)	97.7% (active)	20%	100% (active)	98.8% (active)	42%	100% (active)	99% (active)
COc1ccc(/C=N/Nc2cc(C)nc3cc4c(cc23)OCO4)c2ccccc12	20%	88% (active)	82.6% (active)	6%	81% (active)	85.8% (active)	22%	91% (active)	86% (active)	0%	24%	57.6%	8%	37%	97.9% (active)	12%	82% (active)	94.8% (active)
CC(C)SC(=S)Nc1ccc(Cl)cc1	-5%	92% (active)	97.8% (active)	-1%	98% (active)	99% (active)	8%	88% (active)	97% (active)	-18%	64%	96.8% (active)	0%	91% (active)	99% (active)	5%	96% (active)	98.9% (active)
O=C1/C(=C/c2cccc(F)c2)CCCc2ccccc21	3%	50%	70% (active)	4%	36%	37.2%	13%	67%	82.5% (active)	-14%	14%	12.3%	14%	81% (active)	75.5% (active)	2%	75% (active)	72.7% (active)
O=C(N/C(=C\c1ccc(Cl)cc1)c1nc2ccccc2s1)c1ccccc1	34%	95% (active)	98.3% (active)	32%	97% (active)	98.1% (active)	54%	97% (active)	98.8% (active)	15%	96% (active)	98% (active)	30%	97% (active)	96.7% (active)	28%	95% (active)	97.8% (active)
Cc1ccc(S(=O)(=O)N/N=c2\c(C)c(C3=NS(=O)(=O)c4cc(S(N)(=O)=O)c(Cl)cc4N3)oc3c(Cl)cc(Cl)cc23)cc1	40%	63%	77.9% (active)	32%	55%	47%	28%	59%	56.5%	33%	60%	65.9%	33%	73% (active)	60.5%	44%	69%	59.2%
CNc1nc(N)nc(N(C)c2ccc(Br)cc2)c1N=O	22%	71% (active)	68.2%	40%	58%	12.3%	11%	32%	17.6%	16%	33%	-30.7%	20%	64%	21.2%	36%	79% (active)	43.9%
